From PubChem BioAssay (NCI)
Where “and” joins values, the source holds several entries; their conditions need not be identical. Equal values may be shown once. This is part of a sample that, as a whole, favours compounds with a hit. Of some 83,000 tested, about 20% had one in any assay.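 Single-concentration screen, 48 h exposure, 96-well plates. Endpoint: percent growth. Below 10 = active.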 Calls of active or inactive are those of the source.

tested on: ACHN renal; test: NCI-60 one-dose screen, 48 h (100 = growth as untreated, 0 = no growth, -100 = all killed); details: 10 µM
Method: Growth inhibition of the ACHN human tumor cell line is measured as a screen for anti-cancer activity. Cells are grown in 96 well plates and exposed to the test compound for 48 hours. Compounds are tested at a single concentration, which is 10^-5 M for most compounds. The reported endpoint is percent growth (GI% or GIPRCNT), where numbers from 0 - 100% represent growth inhibition, and numbers from -100% - 0 represent cell death. For example, a value of 40 represents 60% growth inhibition. A value of 0 means no net growth occurred over the course of the experiment. A value of -40 indicates 40% of cells at the beginning of the experiment died by the end of the experiment. A value of -100 means all cells are dead at the end of the experiment.
NCI-60 Human Tumor Cell Lines Screen was performed using the standard one-dose NCI protocol, which is described in more detail at https://dtp.cancer.gov/discovery_development/nci-60/default.htm.
Compounds with GIPRCNT values below 10 were considered active. Activity score was based on GIPRCNT using the following formula: […]
Score is 0 for GIPRCNT values of 100 or above, 50 for GIPRCNT values of 0, and 100 for GIPRCNT values of -100.

Row | Structure (SMILES) | growth
1 | COc1ccc(Cl)cc1C(=O)NCCc1ccc(S(=O)(=O)NC(=O)NC2CCCCC2)cc1 | 96.9% (inactive) and 101% (inactive)
2 | CC1(C)OB(c2ccc(Cn3cc(F)c(=O)[nH]c3=O)cc2)OC1(C)C | 103% (inactive)

same assay, conditions: 10 µM unless noted

Row | Structure (SMILES) | growth
3 | CN(C)c1ccc(/C=C(\C#N)c2ccccc2)cc1 | 50.3% (inactive) and 65.3% (inactive) and 52.2% (inactive)
4 | CNC(=O)c1cccc(-c2ccc3c(N4CCOC[C@@H]4C)nc(N4CCOC[C@@H]4C)nc3n2)c1 | 0.741% (active) and -1.46% (active)
5 | O=C(Nc1ccc([N+](=O)[O-])cc1Cl)c1cc(Cl)ccc1O | -3.01% (active) and 8.03% (active)
6 | Cc1ncsc1CCO | 107% (inactive)
7 | NC(=O)c1ccccc1OCC(O)CO (stereo not given) | 103% (inactive)
8 | O=C(O)CN(CCN(CC(=O)O)CC(=O)O)CCN(CC(=O)O)CC(=O)O | 97.5% (inactive) and 104% (inactive)
9 | CN(C)CCCN1c2ccccc2Sc2ccc(Cl)cc21 | 44.8% (inactive) and 108% (inactive) and 68.7% (inactive)
10 | O=CC(O)C(O)C(O)CO (stereo not given) | 98.7% (inactive) and 98.1% (inactive)
11 | COc1cc2c(c(OC)c1OC)-c1ccc(OC)c(=O)cc1[C@@H](NC(C)=O)CC2 | 27.8% (inactive) and 27.2% (inactive) and 30.5% (inactive)
12 | S=C1SCN(Cc2ccccc2)CN1Cc1ccccc1 | 84.5% (inactive)
13 | C=C1C(=O)O[C@H]2[C@H]1CC/C(COC(=O)NC1CCC(O)CC1)=C\CC[C@@]1(C)O[C@@H]21 (stereo not given in full) | 54.3% (inactive) and 45% (inactive)
14 | CCOc1ccc2cc(-c3nn(CC4CCN(C)CC4)c4ncnc(N)c34)ccc2c1 | 96.5% (inactive) and 53.9% (inactive)
15 | CC#C[C@]1(O)CC[C@H]2[C@@H]3CCC4=CC(=O)CCC4=C3[C@@H](c3ccc4c(c3)OCO4)C[C@@]21C | 80.4% (inactive)
16 | Cc1n[nH]c(=O)n(/N=C\c2c[nH]c3ccccc23)c1=O | 98.5% (inactive)
17 | CCOc1ccc(Nc2c3ccccc3nc3ccccc23)cc1 | 84.9% (inactive) and -30.4% (active) and 6.25% (active)
18 | O=C(CN1CCN(c2cc3c(cc2F)c(=O)c(C(=O)O)cn3C2CC2)CC1)Nc1ccc(Cl)cc1 | 53.2% (inactive) and 84.4% (inactive)
19 | Cc1ccc(NCSc2ccc(Cl)cc2)cc1 | 88.4% (inactive) and 99.6% (inactive)
20 | CC(C)CNC(=O)c1ccccc1C(=O)NC1(C(=O)NCC(C)C)CCCC1 | 102% (inactive) and 104% (inactive)

Row | Structure (SMILES) | growth
21 | COc1ccc2cc3[n+](cc2c1OC)CCc1cc2c(cc1-3)OCO2 | 91.2% (inactive)
22 | N#C/C(=C/c1c(O)ccc2ccccc12)C(N)=O | 92.4% (inactive)
23 | CNC(=O)c1cccnc1 | 104% (inactive)
24 | N#CCCOc1ccccc1 | 102% (inactive)
25 | CCOc1ccc2cc(-c3nn(CC4CCNCC4)c4ncnc(N)c34)ccc2c1 | 102% (inactive) and 49.5% (inactive)
26 | CCN(CC)CCOc1ccc2c(c1)C(=O)c1cc(OCCN(CC)CC)ccc1-2 | 46.7% (inactive)
27 | CN1CCN(CCC=C2c3ccccc3Sc3ccc(S(=O)(=O)N(C)C)cc32)CC1 | 65.8% (inactive) and 73.1% (inactive)
28 | O=[N+]([O-])c1ccc(Oc2ccccc2)cc1 | 106% (inactive) and 105% (inactive)
29 | C1CCCCNCCC1 | 117% (inactive)
30 | CN(C)c1ccc2nc3ccc(=[N+](C)C)cc-3sc2c1 | 24.6% (inactive) and 24.4% (inactive) and 83% (inactive)
31 | c1ccc2cc(C[n+]3ccn(Cc4ccc5ccccc5n4)c3)ccc2c1 | 86.3% (inactive) and 102% (inactive)
32 | Clc1ccc(SSc2ccc(Cl)cc2)cc1 | 99.4% (inactive) and 99.7% (inactive)
33 | O=C1C2=C(C(=O)c3ccccc31)C(O)(S(=O)(=O)O)C(O)(S(=O)(=O)O)C1N=CC=CC21 (stereo not given) | 36.3% (inactive) and 32.8% (inactive)
34 | Nc1ccc(N=Nc2ccc(S(=O)(=O)O)cc2)cc1S(=O)(=O)O | 99.8% (inactive) and 100% (inactive)
35 | CCCCCN(CCCCC)CC(O)c1cc2c(c3ccccc13)CCCC2 (stereo not given) | 55.8% (inactive) and 49% (inactive)
36 | COc1cc2nc(N3CCN(C(=O)C4COc5ccccc5O4)CC3)nc(N)c2cc1OC (stereo not given) | 121% (inactive) and 92.4% (inactive) and 98.8% (inactive)
37 | Fc1ccccc1Nc1n[nH]c(=S)s1 | 110% (inactive)
38 | CC(O)(CC(=O)CC(=O)c1ccccc1)c1ccccc1 (stereo not given) | 94.9% (inactive) and 106% (inactive)

same assay, conditions: 50 µM

Row | Structure (SMILES) | growth
39 | CC1(C)OB(c2ccc(Cn3cc(F)c(=O)[nH]c3=O)cc2)OC1(C)C | 92.1% (inactive)

same assay, conditions: 100 µM

Row | Structure (SMILES) | growth
40 | COc1ccc(Cl)cc1C(=O)NCCc1ccc(S(=O)(=O)NC(=O)NC2CCCCC2)cc1 | 54.8% (inactive)
